# proKLK7 act = activators of human kallikrein-7 zymogen | P49862 | purified proKLK7, EDANS-DABCYL substrate fluorescence; 100% is mature enzyme control, 0% vehicle | activation, % at 7 µM | hit rate 0.9% among 370,000 | AID 652039;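 active = activation above the mean of all tested compounds plus 3 SD, computed per campaign excluding outliers beyond control limits, cut at about 13% in these data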
# FAS TE block = FAS thioesterase (human) inhibition. recombinant FAS-TE, OMFH fluorogenic substrate, fluorescence endpoint. hit rate 0.67% among 360,000. inhibition, % at 15 µM. P49327;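 active = compounds whose normalised, plate-corrected inhibition of enzyme fluorescence in the single-dose primary screen is 50% or more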
# ADAM10 inh = inhibits human ADAM10; inhibition, % at 7 µM; AID 720582; recombinant ADAM10, EDANS/DABCYL FRET peptide cleavage, 3 h; hit rate 0.62% among 370,000;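 active = inhibition above a per-campaign cutoff equal to the mean of compounds falling between control-based bounds plus 3 SD, cut at about 20% in these data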
# Target sequence (O14672 214-748 limits assumed): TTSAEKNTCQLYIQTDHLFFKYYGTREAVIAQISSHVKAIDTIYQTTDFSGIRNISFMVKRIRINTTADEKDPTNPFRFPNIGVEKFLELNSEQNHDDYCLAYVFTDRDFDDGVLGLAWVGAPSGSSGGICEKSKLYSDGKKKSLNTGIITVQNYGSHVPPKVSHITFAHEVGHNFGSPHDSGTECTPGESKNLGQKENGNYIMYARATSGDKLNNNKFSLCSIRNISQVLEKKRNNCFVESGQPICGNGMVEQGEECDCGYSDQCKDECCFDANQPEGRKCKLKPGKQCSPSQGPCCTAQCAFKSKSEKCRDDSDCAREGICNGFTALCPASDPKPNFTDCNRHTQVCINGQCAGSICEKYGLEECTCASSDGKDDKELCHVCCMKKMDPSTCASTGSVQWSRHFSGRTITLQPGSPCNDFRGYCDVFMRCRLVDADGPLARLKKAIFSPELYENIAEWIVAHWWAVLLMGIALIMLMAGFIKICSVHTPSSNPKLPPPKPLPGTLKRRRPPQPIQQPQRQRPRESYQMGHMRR
# NR3A LBD binder = modulators (binders) of human NR3A ligand-binding domain. NR3A LBD differential scanning fluorimetry, Tm shift; 0% = protein alone, 100% = glycine-bound protein. Tm shift relative to glycine control, % at 25 µM. hit rate 2.5% among 340,000. AID 1259313;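 active = melting temperature shift of at least 10% of the positive control shift, at one fixed dose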
# ADAM17 inh = ADAM17 inhibition, QFRET primary screen; P78536; recombinant ADAM17, EDANS/DABCYL FRET peptide cleavage; inhibition, % at 6.95 µM; hit rate 0.83% among 370,000;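 active = inhibition above the mean of compounds lying between control limits plus 3 SD, set per campaign, cut at about 8.5% in these data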
# ADAM10 confirm = human ADAM10 inhibition, confirmation | inhibition, % at 6.95 µM | hit rate 1% among 2,100 | shares compounds with ADAM10 inh | ADAM10 QFRET peptide cleavage, EDANS fluorescence | AID 743208;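 active = inhibition above about 20% chosen separately for each screening run, limit read from the data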
# ADAM17 ctr = counter-screen for ADAM10 exosite inhibitors: inhibitors of human ADAM17; shares compounds with ADAM10 inh; ADAM17 QFRET peptide cleavage, EDANS fluorescence; AID 743214; hit rate 0.5% among 2,100; inhibition, % at 6.95 µM;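 active = mean triplicate inhibition above the solvent-only control wells' mean plus 3 SD, cut at about 12% in these data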
# Hits are given with their value; i = inactive; nt = no result given. Rows were chosen to be rich in hits. Some 4.6% of all compounds tested hit in one or more screens of this group.
SMILES,proKLK7 act,FAS TE block,ADAM10 inh,NR3A LBD binder,ADAM17 inh,ADAM10 confirm,ADAM17 ctr
O=C(OC12CCCN(C1)/C(=C/c1ccc(Cl)cc1)C2)c1ccc(Cl)cc1 (stereo not given),i,nt,i,nt,i,nt,nt
COc1ccc(NC(=O)c2cc(-c3cc(C)cc(F)c3)n[nH]2)cc1OC,i,i,26.3,nt,i,i,i
COC(=O)c1cc2c(c3c4cc(F)ccc4n(S(=O)(=O)c4cccc(C)c4)c13)C(=O)N(C)C2,i,nt,i,nt,i,nt,nt
O=c1c2cc3cc4c(cc3nc2ncn1Cc1cccnc1)OCO4,i,nt,i,nt,i,nt,nt
Cc1ccc(NC(=S)N2CCN(c3ccccn3)CC2)cc1C,i,i,20.9,i,i,i,i
C=CCN(CC#CC1=CCCCC1)Cc1ccc(OC)cc1OC,i,nt,i,nt,i,nt,nt
CCN1C(=O)[C@H]2[C@@H](c3ccc(-c4cccc(Cl)c4)cc3)N[C@@](C)(C(=O)OC)[C@H]2C1=O,i,i,24,i,i,i,i
CCc1c(C#N)c(SCCC(=O)Nc2cccc(OC)c2)nc2c1C(=O)CC(C)(C)C2,i,i,21.9,i,i,i,i
CCOc1ccc(S(=O)(=O)Nc2nc3ccccc3nc2N2CCN(C)CC2)cc1,i,i,i,i,i,nt,nt
COC(=O)c1ccc(NCc2c(O)ccc(O)c2Br)cc1Cl,i,i,40.6,32.2,17.1,i,i
O=C(CNc1cccc2ccccc12)N/N=C/C=C/c1ccco1,i,i,i,i,i,nt,nt
Nc1ccc(-c2nc3ccccc3[nH]2)cc1,i,i,i,i,i,nt,nt
CCCCN(C(=O)c1ccccc1Br)C(c1ccc(OC)cc1)c1nc2ccccc2[nH]1 (stereo not given),i,i,21.4,nt,i,i,i
O=C1C(N2CCOCC2)=Cc2cccc3cccc1c23,i,i,i,nt,i,nt,nt
CCCCCCCCN1CN2Cc3cc(F)ccc3C2CS1(=O)=O (stereo not given),i,nt,i,nt,i,nt,nt
COc1ccc(NC(=O)CSc2nc3c([nH]c4ccccc43)c(=O)n2C)cc1,i,i,57,i,i,i,i
O=C(Nc1ccc(N2CCCC2)cc1)c1ccc(Cl)cc1Cl,i,i,20.3,i,i,i,i
CCOc1ccc(Cl)cc1-c1cc(C(=O)Nc2cc(OC)c(OC)c(OC)c2)[nH]n1,i,i,20.2,nt,i,i,i
O=C(O)Cn1nnnc1SCC(=O)Nc1ccc(OC(F)(F)F)cc1,i,i,81.8,i,i,i,i
CCOC(=O)CSc1ccc(-c2nc3cc(C)c(C)cc3[nH]2)cn1,i,i,i,i,i,nt,nt
CC(C)CCN1C(=O)COc2ccccc2C1c1nnnn1-c1ccc2c(c1)OCCO2 (stereo not given),i,nt,i,nt,i,nt,nt
Cc1ccc(Cn2nc(C)c(NC(=O)CCCn3nc(C)c([N+](=O)[O-])c3C)c2C)cc1,i,i,i,i,i,nt,nt
COC(=O)c1cc(C(=O)OCC(=O)NC2CCS(=O)(=O)C2)cc([N+](=O)[O-])c1 (stereo not given),i,i,i,i,i,nt,nt
CCOc1cc(S(=O)(=O)Nc2ccc(CC)cc2)ccc1Cl,i,i,24.9,12.9,i,i,i
CC(C)C[C@H]1COc2cccc(F)c2S(=O)(=O)N1Cc1cn(Cc2ccc(Cl)cc2)nn1,i,nt,i,nt,i,nt,nt
SMILES,proKLK7 act,FAS TE block,ADAM10 inh,NR3A LBD binder,ADAM17 inh,ADAM10 confirm,ADAM17 ctr
COc1ccc(C(=O)Nc2ccccc2C(=O)N2CCOCC2)cc1OC,i,i,21,i,i,i,i
COc1cc(S(=O)(=O)N2CCC(O)(c3cccc(C(F)(F)F)c3)CC2)ccc1-n1cnnn1,i,i,i,nt,i,nt,nt
Cc1nc2ccc(S(=O)(=O)NCC(=O)NCc3ccc(F)cc3)cc2s1,i,nt,i,nt,i,nt,nt
O=C1C(Oc2ccccc2)C(c2cccs2)N1Cc1ccc2c(c1)OCO2 (stereo not given),i,i,i,i,i,nt,nt
O=C1/C(=C/c2cccs2)SC(=S)N1CCCC(=O)N(CCO)c1ccccc1,i,i,24,i,i,i,i
CCCCCCCCN1CN2Cc3cc(OC)ccc3C2CS1(=O)=O (stereo not given),i,nt,i,nt,i,nt,nt
N#Cc1c(Nc2ccccc2)c(/C=N/N=C/c2ccccc2)c[nH]c1=O,i,i,i,i,i,nt,nt
Cc1cccc(NC(=O)Nc2ccc(Cl)cc2)n1,i,i,i,i,i,nt,nt
O=S(=O)(c1ccc(OC(F)(F)F)cc1)N1CCC(O)(c2cccc(C(F)(F)F)c2)CC1,i,i,21,i,i,i,i
CC1(C)CC(=O)C=C(c2ccc(COC(=O)C(c3ccccc3)c3ccccc3)cc2)C1=O,i,i,20.1,nt,i,i,i
O=C(N[C@@H]1C[C@@H]2O[C@@H](CO)CC[C@@H]2O[C@@H]1CCc1ccc(-c2ccccc2)cc1)c1cnccn1,i,nt,i,nt,i,nt,nt
COc1ccc(/C=N/NC(=O)c2ccn[nH]2)cc1COc1ccc(Cl)cc1Cl,i,i,20.6,i,i,i,i
O/N=C(/c1ccc(F)cc1)C1CC1c1c(F)cccc1Cl (stereo not given),i,i,26.5,i,i,i,i
COc1ccc2c(c1)C[C@]1(C)c3ccccc3C(=O)N(Cc3ccccc3)[C@H]21,i,i,25.9,i,i,i,i
COc1ccc(C(=O)Nc2ccc3c(c2)C(=O)N(C)[C@H]2CC[C@H](CC(=O)NCC4CC4)O[C@@H]2CO3)cc1,i,nt,i,nt,i,nt,nt
COc1ccc(S(=O)(=O)N2CCN(CC(=O)c3ccc(O)c(O)c3)CC2)cc1,i,i,21.9,i,i,i,i
Cc1ccc(/C=C2\C(=O)ON=C2c2ccccc2)o1,i,i,i,i,i,nt,nt
COc1cccc(NC(=S)NC(Cc2ccccc2)c2ccccc2)c1 (stereo not given),i,i,21,nt,i,i,i
COC(C(=O)Nc1ccc(S(=O)(=O)Nc2cccc3ccccc23)cc1)c1ccccc1 (stereo not given),i,i,21.1,i,i,i,i
CC(=O)c1ccc(NC(=O)Nc2ccc(NS(=O)(=O)c3ccc(C)cc3)cc2)cc1,i,i,24,nt,i,i,i
CC1CC(C)CN(C(=S)SCc2nc(N)nc(Nc3ccccc3)n2)C1 (stereo not given),i,i,28.5,i,i,i,i
Cc1ccc(S(=O)(=O)Nc2ccccc2-c2ccccc2NS(=O)(=O)c2ccc(C)cc2)cc1,i,i,21,i,i,i,i
O=C(Nc1ccc(C(F)(F)F)cc1)OC1CC2CC1[C@H]1CCCCN1C2 (stereo not given in full),i,nt,i,nt,i,nt,nt
O=C(Nc1ccc(OC(=O)c2ccco2)cc1)c1ccco1,i,i,i,i,i,nt,nt
